Laboratory results: PubChem BioAssay (NCI)
The panel holds about 79,000 compounds, 15% with a hit somewhere; the sample as a whole holds those more often. Unmarked numbers belong to inactive results. The source made the active and inactive calls. Cut-off read from the data, not from the text of the source: active = growth inhibition above about 70%; inactive = the rest.

How the values were obtained:
[1] = NCI Yeast Anticancer Drug Screen. Data for the rad52 strain (AID 147);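 note: 0% = growth of vehicle-treated control cultures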; conditions: S. cerevisiae rad52 mutant growth inhibition, stronger effect = higher value
In short: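 Read-out: growth inhibition versus vehicle-treated controls. Cells were a DNA repair-deficient yeast strain treated with compounds.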

[2] = NCI Yeast Anticancer Drug Screen. Data for the wt1 strain (AID 149);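 note: 0% = growth of vehicle-treated wt1 cultures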; conditions: S. cerevisiae wt1 strain (SPY 50644) growth inhibition, stronger effect = higher value
In short: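 Growth inhibition read against vehicle controls after compound exposure of the wt1 yeast strain.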

[3] = NCI Yeast Anticancer Drug Screen. Data for the rad50EPP+ strain (AID 151);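 note: 0% = growth of vehicle-treated control cultures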; conditions: S. cerevisiae rad50 mutant strain, stronger effect = higher value
In short: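 Growth inhibition read against vehicle controls in rad50EPP+ yeast, a strain altered in DNA damage repair, after compound exposure.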

[4] = NCI Yeast Anticancer Drug Screen. Data for the mgt1 strain (AID 153); conditions: S. cerevisiae mgt1 mutant growth inhibition, stronger effect = higher value
In short: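 mgt1 yeast grown with test compound; read-out is growth inhibition versus vehicle-treated cultures.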

[5] = NCI Yeast Anticancer Drug Screen. Data for the rad50 strain (AID 155);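 note: 0% = growth of vehicle-only cultures of the same strain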; conditions: S. cerevisiae rad50 strain growth inhibition, stronger effect = higher value
In short: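 Readout: growth inhibition relative to vehicle-treated cultures. Compound exposure was carried out in a genetically defined yeast strain deficient in DNA damage repair.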

[6] = NCI Yeast Anticancer Drug Screen. Data for the mec2-1 strain (AID 157); conditions: S. cerevisiae mec2-1 strain, stronger effect = higher value
In short: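 Yeast mec2-1 mutant treated with compound. Readout: growth inhibition vs vehicle controls.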

[7] = NCI Yeast Anticancer Drug Screen. Data for the rad14 strain (AID 159);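 note: 0% = growth of vehicle-treated control cultures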; conditions: S. cerevisiae rad14 strain growth inhibition, stronger effect = higher value
In short: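 Growth inhibition vs vehicle controls; genetically altered yeast strain (DNA damage repair defect) treated with test compounds.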

[8] = NCI Yeast Anticancer Drug Screen. Data for the sgs1 mgt1 strain (AID 161);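 note: 0% = growth of cultures given vehicle only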; conditions: S. cerevisiae sgs1 mgt1 strain, stronger effect = higher value
In short: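 Inhibition of yeast growth, normalised to vehicle-treated controls, is reported for a strain bearing genetic alterations in DNA damage repair.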

[9] = NCI Yeast Anticancer Drug Screen. Data for the CLN2oe strain (AID 163);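 note: 0% = growth of vehicle-only control cultures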; conditions: S. cerevisiae CLN2oe strain, stronger effect = higher value
In short: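 Read-out: yeast growth inhibition, expressed relative to vehicle-only controls. The strain bears an engineered cell-cycle alteration.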

[10] = NCI Yeast Anticancer Drug Screen. Data for the cln2 rad14 strain (AID 165);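 note: 0% = growth equal to vehicle treated cultures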; conditions: S. cerevisiae cln2 rad14 strain, stronger effect = higher value
In short: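 cln2 rad14 yeast strain; compound exposure; growth inhibition read vs vehicle controls.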

[11] = NCI Yeast Anticancer Drug Screen. Data for the bub3 strain (AID 167); conditions: S. cerevisiae bub3 mutant strain, stronger effect = higher value
In short: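 Readout: yeast growth inhibition, expressed relative to vehicle-only wells. The test organism is a mutant strain from a panel with lesions in DNA repair or checkpoint genes.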

[12] = NCI Yeast Anticancer Drug Screen. Data for the wt2 strain (AID 169);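 note: 0% = growth of vehicle-treated yeast cultures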; conditions: S. cerevisiae wt2 strain growth inhibition, stronger effect = higher value
In short: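 Read-out: growth inhibition versus vehicle-treated control cultures after compound exposure of the yeast strain.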

[13] = NCI Yeast Anticancer Drug Screen. Data for the mlh1 strain (AID 171);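 note: 0% = growth of vehicle-treated control cultures of the same strain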; conditions: S. cerevisiae mlh1 strain growth inhibition, stronger effect = higher value
In short: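 Read-out: growth inhibition versus vehicle controls. Strain: engineered yeast with a defined DNA repair or cell cycle defect, compound-treated.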

[14] = NCI Yeast Anticancer Drug Screen. Data for the sgs1 strain (AID 173);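 note: 0% = growth of vehicle-only control cultures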; conditions: S. cerevisiae sgs1 mutant, stronger effect = higher value
In short: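 Read-out: yeast growth inhibition relative to vehicle controls, following compound exposure of a strain with a defined DNA repair/cell cycle alteration.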

[15] = NCI Yeast Anticancer Drug Screen. Data for the mlh1 rad18 strain (AID 175); conditions: S. cerevisiae mlh1 rad18 strain growth inhibition, stronger effect = higher value
In short: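 Yeast w/ defined DNA-repair lesions; compound exposure; growth vs vehicle controls → % inhibition.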

[16] = NCI Yeast Anticancer Drug Screen. Data for the rad18 strain (AID 177); conditions: S. cerevisiae rad18 mutant growth inhibition, stronger effect = higher value
In short: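 Readout: growth inhibition vs vehicle controls. Cells: genetically altered yeast strain, DNA repair defect.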

[17] = at 5.0 µM (retest, dose inferred, filed as 0.5)
[18] = at 50.0 µM (retest, dose inferred, filed as 5.0)

## CCCCCCCCCCCC1=NCCO1
[1]; at 1.2 µM
  growth inhibition: 3%
[1]; at 3.7 µM
  growth inhibition: 3%
[1]; at 11.0 µM
  growth inhibition: -1%
[1]; at 33.0 µM
  growth inhibition: 18%
[1]; at 100.0 µM
  growth inhibition: 98% (active)
[2]; at 1.2 µM
  growth inhibition: 1%
[2]; at 3.7 µM
  growth inhibition: -1%
[2]; at 11.0 µM
  growth inhibition: 2%
[2]; at 33.0 µM
  growth inhibition: 15%
[2]; at 100.0 µM
  growth inhibition: 98% (active)
[3]; at 1.2 µM
  growth inhibition: 4%
[3]; at 3.7 µM
  growth inhibition: 5%
[3]; at 11.0 µM
  growth inhibition: 16%
[3]; at 33.0 µM
  growth inhibition: 27%
[3]; at 100.0 µM
  growth inhibition: 53%
[4]; at 1.2 µM
  growth inhibition: -5%
[4]; at 3.7 µM
  growth inhibition: 3%
[4]; at 11.0 µM
  growth inhibition: 0%
[4]; at 33.0 µM
  growth inhibition: 27%
[4]; at 100.0 µM
  growth inhibition: 99% (active)
[5]; at 1.2 µM
  growth inhibition: 9%
[5]; at 3.7 µM
  growth inhibition: 18%
[5]; [17]
  growth inhibition: -11%
[5]; at 11.0 µM
  growth inhibition: 14%
[5]; at 33.0 µM
  growth inhibition: 29%
[5]; [18]
  growth inhibition: 8%
[5]; at 50.0 µM
  growth inhibition: 25.1%
[5]; at 100.0 µM
  growth inhibition: 99% (active)
[6]; at 1.2 µM
  growth inhibition: -6%
[6]; at 3.7 µM
  growth inhibition: -4%
[6]; [17]
  growth inhibition: -12%
[6]; at 11.0 µM
  growth inhibition: -13%
[6]; at 33.0 µM
  growth inhibition: 18%
[6]; [18]
  growth inhibition: -21%
[6]; at 50.0 µM
  growth inhibition: 46.3%
[6]; at 100.0 µM
  growth inhibition: 99% (active)
[7]; at 1.2 µM
  growth inhibition: 3%
[7]; at 3.7 µM
  growth inhibition: 9%
[7]; at 11.0 µM
  growth inhibition: 15%
[7]; at 33.0 µM
  growth inhibition: 50%
[7]; at 100.0 µM
  growth inhibition: 99% (active)
[8]; [17]
  growth inhibition: -12%
[8]; [18]
  growth inhibition: 47%
[8]; at 50.0 µM
  growth inhibition: 87.6% (active)
[9]; at 1.2 µM
  growth inhibition: -3%
[9]; at 3.7 µM
  growth inhibition: -1%
[9]; at 11.0 µM
  growth inhibition: 4%
[9]; at 33.0 µM
  growth inhibition: 19%
[9]; at 100.0 µM
  growth inhibition: 99% (active)
[10]; [17]
  growth inhibition: -18%
[10]; [18]
  growth inhibition: 36%
[10]; at 50.0 µM
  growth inhibition: 21%
[11]; at 1.2 µM
  growth inhibition: -19%
[11]; at 3.7 µM
  growth inhibition: -27%
[11]; [17]
  growth inhibition: -34%
[11]; at 11.0 µM
  growth inhibition: -1%
[11]; at 33.0 µM
  growth inhibition: 8%
[11]; [18]
  growth inhibition: 31%
[11]; at 50.0 µM
  growth inhibition: 24.5%
[11]; at 100.0 µM
  growth inhibition: 98% (active)
[12]; at 1.2 µM
  growth inhibition: -1%
[12]; at 3.7 µM
  growth inhibition: 0%
[12]; at 11.0 µM
  growth inhibition: 2%
[12]; at 33.0 µM
  growth inhibition: 61%
[12]; at 100.0 µM
  growth inhibition: 99% (active)
[13]; at 1.2 µM
  growth inhibition: -5%
[13]; at 3.7 µM
  growth inhibition: -3%
[13]; at 11.0 µM
  growth inhibition: -10%
[13]; at 33.0 µM
  growth inhibition: 16%
[13]; at 100.0 µM
  growth inhibition: 99% (active)
[14]; at 1.2 µM
  growth inhibition: 1%
[14]; at 3.7 µM
  growth inhibition: -1%
[14]; at 11.0 µM
  growth inhibition: 6%
[14]; at 33.0 µM
  growth inhibition: 63%
[14]; at 100.0 µM
  growth inhibition: 99% (active)
[15]; [17]
  growth inhibition: -16%
[15]; [18]
  growth inhibition: 71% (active)
[15]; at 50.0 µM
  growth inhibition: 41%
[16]; at 1.2 µM
  growth inhibition: 4%
[16]; at 3.7 µM
  growth inhibition: 8%
[16]; at 11.0 µM
  growth inhibition: 5%
[16]; at 33.0 µM
  growth inhibition: 10%
[16]; at 100.0 µM
  growth inhibition: 98% (active)
